This is an account of results in ChEMBL document CHEMBL1961873, “Compounds: GSK PKIS; Assays: Nanosyn kinase panel” (2012).

Assay [1] addresses T1, Inhibitor of nuclear factor kappa-B kinase subunit epsilon (Homo sapiens) (UniProt Q14164).
T1 sequence (whole entry): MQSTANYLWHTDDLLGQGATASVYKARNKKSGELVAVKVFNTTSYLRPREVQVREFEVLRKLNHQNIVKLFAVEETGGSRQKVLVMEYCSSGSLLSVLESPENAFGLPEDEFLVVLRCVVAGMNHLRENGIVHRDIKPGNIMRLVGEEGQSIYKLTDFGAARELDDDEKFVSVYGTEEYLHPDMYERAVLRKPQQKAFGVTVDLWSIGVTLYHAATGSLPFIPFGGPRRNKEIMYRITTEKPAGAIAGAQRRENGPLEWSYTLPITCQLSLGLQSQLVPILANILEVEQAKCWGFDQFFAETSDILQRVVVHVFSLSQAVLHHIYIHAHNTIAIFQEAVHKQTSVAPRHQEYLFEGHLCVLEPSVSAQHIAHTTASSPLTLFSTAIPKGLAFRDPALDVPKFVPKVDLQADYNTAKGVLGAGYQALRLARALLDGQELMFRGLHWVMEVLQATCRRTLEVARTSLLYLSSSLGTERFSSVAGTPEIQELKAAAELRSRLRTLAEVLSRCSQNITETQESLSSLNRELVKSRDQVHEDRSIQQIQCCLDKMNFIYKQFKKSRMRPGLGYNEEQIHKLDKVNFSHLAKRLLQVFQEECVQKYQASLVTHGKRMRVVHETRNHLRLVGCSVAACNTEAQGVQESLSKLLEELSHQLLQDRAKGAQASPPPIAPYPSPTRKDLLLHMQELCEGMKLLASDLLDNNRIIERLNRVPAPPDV
The settings on record: at 1 µM.

The target of assay [2] is T2, Serine/threonine-protein kinase Nek1 (Homo sapiens) (UniProt Q96PY6).
T2 sequence (whole entry): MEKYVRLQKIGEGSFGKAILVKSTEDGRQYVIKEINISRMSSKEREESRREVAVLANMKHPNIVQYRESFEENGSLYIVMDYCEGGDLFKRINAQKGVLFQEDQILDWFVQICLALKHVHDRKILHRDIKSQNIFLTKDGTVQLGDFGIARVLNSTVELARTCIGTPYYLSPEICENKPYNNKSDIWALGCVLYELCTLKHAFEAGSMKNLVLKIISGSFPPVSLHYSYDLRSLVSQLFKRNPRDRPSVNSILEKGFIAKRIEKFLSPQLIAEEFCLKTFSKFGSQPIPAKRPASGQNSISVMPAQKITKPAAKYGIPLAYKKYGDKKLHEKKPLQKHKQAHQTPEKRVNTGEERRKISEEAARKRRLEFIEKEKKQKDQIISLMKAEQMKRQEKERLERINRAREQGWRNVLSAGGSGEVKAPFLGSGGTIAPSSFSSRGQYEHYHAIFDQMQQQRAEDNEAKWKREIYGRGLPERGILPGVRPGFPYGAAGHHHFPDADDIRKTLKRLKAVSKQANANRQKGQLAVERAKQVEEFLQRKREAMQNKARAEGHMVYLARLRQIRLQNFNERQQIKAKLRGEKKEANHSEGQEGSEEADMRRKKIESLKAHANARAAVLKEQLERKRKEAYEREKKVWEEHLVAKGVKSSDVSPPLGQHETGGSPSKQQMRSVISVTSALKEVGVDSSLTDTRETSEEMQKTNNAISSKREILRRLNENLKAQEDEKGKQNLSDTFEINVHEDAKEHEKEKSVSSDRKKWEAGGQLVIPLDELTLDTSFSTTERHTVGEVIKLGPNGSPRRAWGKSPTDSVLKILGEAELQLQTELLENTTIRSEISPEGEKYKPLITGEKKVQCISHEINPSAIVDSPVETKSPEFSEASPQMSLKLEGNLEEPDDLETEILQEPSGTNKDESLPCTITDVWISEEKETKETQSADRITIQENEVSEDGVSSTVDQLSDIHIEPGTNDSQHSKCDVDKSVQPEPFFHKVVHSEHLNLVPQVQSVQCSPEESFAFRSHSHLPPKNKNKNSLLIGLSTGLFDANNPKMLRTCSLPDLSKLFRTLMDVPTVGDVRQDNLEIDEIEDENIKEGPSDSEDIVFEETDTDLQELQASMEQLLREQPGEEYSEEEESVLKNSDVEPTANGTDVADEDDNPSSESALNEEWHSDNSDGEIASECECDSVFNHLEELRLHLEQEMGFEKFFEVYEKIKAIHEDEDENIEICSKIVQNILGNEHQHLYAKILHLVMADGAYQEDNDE
The settings on record: at 0.1 µM.

Assay [3] addresses T2, Serine/threonine-protein kinase Nek1 (Homo sapiens). The settings on record: at 1 µM.
Assay [4] deals with T3, Serine/threonine-protein kinase Nek2 (Homo sapiens) (UniProt P51955).
T3 sequence (whole entry): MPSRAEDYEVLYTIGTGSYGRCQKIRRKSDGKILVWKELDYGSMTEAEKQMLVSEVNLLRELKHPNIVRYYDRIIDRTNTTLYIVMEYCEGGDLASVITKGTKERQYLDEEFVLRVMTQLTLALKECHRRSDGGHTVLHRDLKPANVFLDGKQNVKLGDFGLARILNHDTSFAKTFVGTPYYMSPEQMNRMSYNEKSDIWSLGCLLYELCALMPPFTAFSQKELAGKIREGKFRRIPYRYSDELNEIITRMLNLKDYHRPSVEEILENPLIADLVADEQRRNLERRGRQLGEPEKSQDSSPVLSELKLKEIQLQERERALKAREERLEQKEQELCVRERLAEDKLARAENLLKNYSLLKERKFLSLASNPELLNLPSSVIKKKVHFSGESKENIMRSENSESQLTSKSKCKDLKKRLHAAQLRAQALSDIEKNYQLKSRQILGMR
The settings on record: at 0.1 µM.

Assay [5] addresses T3, Serine/threonine-protein kinase Nek2 (Homo sapiens). Conditions: at 1 µM.
In assay [6] the target is Serine/threonine-protein kinase Nek6 (Homo sapiens) (UniProt Q9HC98). The settings on record: at 0.1 µM.
Chain of Serine/threonine-protein kinase Nek6 (Homo sapiens) (Q9HC98 whole entry): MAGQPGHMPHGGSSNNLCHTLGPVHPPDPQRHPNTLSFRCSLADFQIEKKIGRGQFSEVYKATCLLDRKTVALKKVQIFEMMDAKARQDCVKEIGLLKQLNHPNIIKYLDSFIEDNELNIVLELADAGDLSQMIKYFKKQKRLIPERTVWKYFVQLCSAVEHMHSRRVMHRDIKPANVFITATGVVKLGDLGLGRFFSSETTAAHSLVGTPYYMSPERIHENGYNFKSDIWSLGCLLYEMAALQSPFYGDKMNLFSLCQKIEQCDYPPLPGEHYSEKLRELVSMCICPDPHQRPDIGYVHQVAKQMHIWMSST
Assay [7] has the same target. Conditions: at 1 µM.
Assay [8] deals with Serine/threonine-protein kinase Nek7 (Homo sapiens) (UniProt Q8TDX7). The settings on record: at 0.1 µM.
Chain of Serine/threonine-protein kinase Nek7 (Homo sapiens) (Q8TDX7 whole entry, looked up): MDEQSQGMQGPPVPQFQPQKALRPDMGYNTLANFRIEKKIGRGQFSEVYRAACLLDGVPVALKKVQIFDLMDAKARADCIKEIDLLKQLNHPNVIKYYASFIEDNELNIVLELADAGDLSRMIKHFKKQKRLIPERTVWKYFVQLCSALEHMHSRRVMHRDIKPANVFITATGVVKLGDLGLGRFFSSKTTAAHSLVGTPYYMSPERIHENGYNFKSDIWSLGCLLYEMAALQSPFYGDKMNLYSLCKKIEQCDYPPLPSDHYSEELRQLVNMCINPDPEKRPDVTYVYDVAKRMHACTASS
For assay [9] the target is unchanged. Conditions: at 1 µM.
Assay [10] addresses T4, Serine/threonine-protein kinase Nek9 (Homo sapiens) (UniProt Q8TD19).
T4 sequence (whole entry): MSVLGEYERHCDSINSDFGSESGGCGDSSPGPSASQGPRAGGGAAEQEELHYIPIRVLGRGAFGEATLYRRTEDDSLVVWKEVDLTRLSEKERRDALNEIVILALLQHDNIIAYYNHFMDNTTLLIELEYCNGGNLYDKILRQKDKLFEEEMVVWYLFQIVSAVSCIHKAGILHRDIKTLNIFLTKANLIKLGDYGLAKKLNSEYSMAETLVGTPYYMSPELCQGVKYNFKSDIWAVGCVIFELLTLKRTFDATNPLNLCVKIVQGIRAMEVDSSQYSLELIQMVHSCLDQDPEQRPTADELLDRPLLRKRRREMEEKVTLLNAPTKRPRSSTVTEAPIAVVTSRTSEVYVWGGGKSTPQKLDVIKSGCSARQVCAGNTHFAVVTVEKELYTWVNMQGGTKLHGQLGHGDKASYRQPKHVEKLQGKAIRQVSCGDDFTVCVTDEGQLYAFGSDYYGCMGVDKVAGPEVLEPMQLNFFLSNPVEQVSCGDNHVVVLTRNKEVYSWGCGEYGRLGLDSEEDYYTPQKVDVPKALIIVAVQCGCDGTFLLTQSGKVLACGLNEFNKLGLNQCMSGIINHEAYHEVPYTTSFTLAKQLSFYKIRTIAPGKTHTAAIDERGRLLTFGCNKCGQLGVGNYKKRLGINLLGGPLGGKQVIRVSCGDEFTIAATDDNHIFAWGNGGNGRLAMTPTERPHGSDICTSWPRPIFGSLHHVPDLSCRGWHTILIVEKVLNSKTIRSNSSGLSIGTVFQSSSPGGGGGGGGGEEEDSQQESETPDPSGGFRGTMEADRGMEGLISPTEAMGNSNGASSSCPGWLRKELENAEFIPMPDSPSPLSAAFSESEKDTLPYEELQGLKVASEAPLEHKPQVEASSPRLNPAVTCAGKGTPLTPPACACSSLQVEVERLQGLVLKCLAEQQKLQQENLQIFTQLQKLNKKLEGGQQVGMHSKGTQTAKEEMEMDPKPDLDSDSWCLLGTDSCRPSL
Conditions: at 0.1 µM.

Assay [11] has as its target T4, Serine/threonine-protein kinase Nek9 (Homo sapiens). The settings on record: at 1 µM.
Assay [12] has as its target Serine/threonine-protein kinase PLK1 (Homo sapiens) (UniProt P53350). The settings on record: at 0.1 µM.
Assay [13] shares this target. Conditions: at 1 µM.
Assay [14] deals with T5, Dual specificity protein kinase TTK (Homo sapiens) (UniProt P33981).
T5 sequence (whole entry): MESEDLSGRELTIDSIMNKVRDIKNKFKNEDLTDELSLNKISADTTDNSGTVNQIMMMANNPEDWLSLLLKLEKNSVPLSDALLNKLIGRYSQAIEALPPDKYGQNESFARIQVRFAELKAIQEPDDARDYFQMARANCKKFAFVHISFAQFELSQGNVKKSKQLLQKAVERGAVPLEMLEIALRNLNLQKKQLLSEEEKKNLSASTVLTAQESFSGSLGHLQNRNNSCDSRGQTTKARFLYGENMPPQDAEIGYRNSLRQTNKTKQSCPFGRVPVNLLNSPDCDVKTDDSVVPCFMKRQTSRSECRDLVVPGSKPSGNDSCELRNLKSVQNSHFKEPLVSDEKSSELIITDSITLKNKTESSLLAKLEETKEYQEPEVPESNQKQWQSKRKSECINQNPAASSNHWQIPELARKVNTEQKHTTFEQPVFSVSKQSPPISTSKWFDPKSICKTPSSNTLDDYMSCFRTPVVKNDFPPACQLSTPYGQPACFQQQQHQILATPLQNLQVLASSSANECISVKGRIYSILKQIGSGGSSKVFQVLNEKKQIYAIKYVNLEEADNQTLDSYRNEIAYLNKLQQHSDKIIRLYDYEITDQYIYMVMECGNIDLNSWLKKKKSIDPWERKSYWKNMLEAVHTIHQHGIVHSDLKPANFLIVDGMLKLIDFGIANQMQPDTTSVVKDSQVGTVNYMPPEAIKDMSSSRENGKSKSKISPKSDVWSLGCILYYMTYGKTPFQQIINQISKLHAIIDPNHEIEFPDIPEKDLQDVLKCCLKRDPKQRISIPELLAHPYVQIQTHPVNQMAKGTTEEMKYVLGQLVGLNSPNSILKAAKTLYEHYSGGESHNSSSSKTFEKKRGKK
The settings on record: at 0.1 µM.

For assay [15], the system named is T6, Receptor-type tyrosine-protein kinase FLT3 (Homo sapiens), P36888 [D835Y].
T6 sequence (whole entry): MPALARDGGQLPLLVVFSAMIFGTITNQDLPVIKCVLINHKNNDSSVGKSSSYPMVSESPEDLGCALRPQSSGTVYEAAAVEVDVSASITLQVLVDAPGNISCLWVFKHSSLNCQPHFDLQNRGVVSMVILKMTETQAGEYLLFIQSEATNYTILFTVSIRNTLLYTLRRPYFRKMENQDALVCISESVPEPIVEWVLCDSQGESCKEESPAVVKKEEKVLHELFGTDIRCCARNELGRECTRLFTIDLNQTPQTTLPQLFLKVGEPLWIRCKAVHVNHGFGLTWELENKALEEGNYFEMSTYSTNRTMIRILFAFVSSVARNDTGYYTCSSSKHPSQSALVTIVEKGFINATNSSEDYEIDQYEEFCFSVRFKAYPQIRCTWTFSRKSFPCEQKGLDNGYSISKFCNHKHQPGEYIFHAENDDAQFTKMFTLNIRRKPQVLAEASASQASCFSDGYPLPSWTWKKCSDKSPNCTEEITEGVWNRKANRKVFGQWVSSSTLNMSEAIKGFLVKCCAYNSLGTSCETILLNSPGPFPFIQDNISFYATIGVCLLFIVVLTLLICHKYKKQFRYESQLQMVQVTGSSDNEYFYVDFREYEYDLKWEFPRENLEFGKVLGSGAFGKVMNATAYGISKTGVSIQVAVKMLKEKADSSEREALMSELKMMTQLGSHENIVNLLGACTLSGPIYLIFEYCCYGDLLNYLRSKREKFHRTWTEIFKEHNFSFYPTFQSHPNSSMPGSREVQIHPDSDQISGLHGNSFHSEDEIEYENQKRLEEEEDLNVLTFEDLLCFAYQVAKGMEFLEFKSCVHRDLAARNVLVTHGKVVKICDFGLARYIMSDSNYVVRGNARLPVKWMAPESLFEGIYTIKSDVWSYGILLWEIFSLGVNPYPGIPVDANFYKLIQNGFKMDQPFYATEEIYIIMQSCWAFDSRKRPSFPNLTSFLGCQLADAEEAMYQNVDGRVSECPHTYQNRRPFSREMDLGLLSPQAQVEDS
Conditions: at 1 µM.

Assay [16] addresses Vascular endothelial growth factor receptor 3 (Homo sapiens) (UniProt P35916). The settings on record: at 0.1 µM.
Assay [17] has the same target. The settings on record: at 1 µM.
Assay [18] concerns the target Macrophage colony-stimulating factor 1 receptor (Homo sapiens) (UniProt P07333). Conditions: at 0.1 µM.
The target is the same in assay [19]. Conditions: at 1 µM.
Assay [20] deals with Tyrosine-protein kinase Fyn (Homo sapiens) (UniProt P06241). The settings on record: at 0.1 µM.
Chain of Tyrosine-protein kinase Fyn (Homo sapiens) (P06241 2-537 limits assumed): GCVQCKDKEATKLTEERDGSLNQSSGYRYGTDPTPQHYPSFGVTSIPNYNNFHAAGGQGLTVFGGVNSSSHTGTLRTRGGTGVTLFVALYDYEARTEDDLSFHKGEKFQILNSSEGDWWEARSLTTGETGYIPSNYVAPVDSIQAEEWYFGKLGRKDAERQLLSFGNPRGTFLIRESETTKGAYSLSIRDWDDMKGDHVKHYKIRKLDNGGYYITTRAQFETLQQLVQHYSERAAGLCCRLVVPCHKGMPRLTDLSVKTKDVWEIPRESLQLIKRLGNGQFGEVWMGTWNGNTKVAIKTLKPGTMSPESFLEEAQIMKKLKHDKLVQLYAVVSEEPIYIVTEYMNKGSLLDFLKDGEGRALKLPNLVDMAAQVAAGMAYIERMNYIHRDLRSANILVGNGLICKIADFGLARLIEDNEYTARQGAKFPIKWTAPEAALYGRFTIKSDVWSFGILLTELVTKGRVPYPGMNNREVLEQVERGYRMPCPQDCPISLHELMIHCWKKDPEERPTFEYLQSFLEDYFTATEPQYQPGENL

Where “and” joins values, the source holds several entries; their conditions need not be identical. Equal values may be shown once.

Chain of Serine/threonine-protein kinase PLK1 (Homo sapiens) (P53350 whole entry): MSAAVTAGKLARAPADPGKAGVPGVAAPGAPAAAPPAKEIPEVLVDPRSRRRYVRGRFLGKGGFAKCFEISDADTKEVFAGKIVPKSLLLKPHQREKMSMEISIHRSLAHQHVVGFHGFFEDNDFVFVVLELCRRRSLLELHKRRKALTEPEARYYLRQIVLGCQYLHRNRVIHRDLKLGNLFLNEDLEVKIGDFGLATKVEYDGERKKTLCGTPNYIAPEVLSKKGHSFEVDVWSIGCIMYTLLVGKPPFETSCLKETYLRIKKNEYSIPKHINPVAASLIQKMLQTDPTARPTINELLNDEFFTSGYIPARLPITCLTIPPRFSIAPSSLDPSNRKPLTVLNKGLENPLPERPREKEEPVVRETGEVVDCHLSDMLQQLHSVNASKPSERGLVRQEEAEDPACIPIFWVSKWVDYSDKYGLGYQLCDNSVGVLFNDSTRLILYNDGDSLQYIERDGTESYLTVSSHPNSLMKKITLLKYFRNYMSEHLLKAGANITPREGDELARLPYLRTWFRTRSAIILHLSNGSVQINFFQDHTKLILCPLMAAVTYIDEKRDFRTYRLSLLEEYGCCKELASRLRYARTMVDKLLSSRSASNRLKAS
Chain of Vascular endothelial growth factor receptor 3 (Homo sapiens) (P35916 whole entry): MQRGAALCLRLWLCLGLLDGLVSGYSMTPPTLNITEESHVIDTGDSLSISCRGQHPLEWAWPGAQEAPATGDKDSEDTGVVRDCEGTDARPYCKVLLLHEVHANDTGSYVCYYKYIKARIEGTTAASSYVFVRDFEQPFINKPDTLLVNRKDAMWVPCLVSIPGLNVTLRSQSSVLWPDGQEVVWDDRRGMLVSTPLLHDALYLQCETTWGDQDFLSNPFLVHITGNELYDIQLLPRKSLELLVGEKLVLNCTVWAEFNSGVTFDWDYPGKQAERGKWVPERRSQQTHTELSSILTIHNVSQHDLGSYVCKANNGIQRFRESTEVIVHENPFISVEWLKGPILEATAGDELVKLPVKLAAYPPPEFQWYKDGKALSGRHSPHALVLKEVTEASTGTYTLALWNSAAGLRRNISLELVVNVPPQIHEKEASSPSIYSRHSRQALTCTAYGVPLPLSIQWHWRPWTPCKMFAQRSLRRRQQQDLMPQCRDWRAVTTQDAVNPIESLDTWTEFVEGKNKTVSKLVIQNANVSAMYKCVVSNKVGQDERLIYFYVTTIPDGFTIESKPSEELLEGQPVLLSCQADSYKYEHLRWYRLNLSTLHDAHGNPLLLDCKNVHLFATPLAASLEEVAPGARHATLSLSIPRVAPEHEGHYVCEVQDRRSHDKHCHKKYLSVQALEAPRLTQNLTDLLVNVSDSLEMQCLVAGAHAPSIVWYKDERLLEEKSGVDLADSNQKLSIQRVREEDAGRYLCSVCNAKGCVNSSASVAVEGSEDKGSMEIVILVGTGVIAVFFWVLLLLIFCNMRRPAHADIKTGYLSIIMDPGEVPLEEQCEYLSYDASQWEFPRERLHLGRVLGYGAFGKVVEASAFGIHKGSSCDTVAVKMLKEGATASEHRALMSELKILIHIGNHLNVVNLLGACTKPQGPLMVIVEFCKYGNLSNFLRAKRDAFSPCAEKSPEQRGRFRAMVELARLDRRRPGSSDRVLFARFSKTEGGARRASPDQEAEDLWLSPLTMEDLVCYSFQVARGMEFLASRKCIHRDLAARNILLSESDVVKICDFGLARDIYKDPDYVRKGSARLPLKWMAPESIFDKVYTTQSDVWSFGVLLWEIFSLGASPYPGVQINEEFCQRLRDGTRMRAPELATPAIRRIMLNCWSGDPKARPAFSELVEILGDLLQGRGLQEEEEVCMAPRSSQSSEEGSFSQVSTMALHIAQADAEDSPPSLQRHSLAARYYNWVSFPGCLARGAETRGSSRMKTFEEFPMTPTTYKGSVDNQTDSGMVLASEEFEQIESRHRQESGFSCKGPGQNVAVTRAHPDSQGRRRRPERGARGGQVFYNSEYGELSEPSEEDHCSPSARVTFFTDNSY
Chain of Macrophage colony-stimulating factor 1 receptor (Homo sapiens) (P07333 whole entry): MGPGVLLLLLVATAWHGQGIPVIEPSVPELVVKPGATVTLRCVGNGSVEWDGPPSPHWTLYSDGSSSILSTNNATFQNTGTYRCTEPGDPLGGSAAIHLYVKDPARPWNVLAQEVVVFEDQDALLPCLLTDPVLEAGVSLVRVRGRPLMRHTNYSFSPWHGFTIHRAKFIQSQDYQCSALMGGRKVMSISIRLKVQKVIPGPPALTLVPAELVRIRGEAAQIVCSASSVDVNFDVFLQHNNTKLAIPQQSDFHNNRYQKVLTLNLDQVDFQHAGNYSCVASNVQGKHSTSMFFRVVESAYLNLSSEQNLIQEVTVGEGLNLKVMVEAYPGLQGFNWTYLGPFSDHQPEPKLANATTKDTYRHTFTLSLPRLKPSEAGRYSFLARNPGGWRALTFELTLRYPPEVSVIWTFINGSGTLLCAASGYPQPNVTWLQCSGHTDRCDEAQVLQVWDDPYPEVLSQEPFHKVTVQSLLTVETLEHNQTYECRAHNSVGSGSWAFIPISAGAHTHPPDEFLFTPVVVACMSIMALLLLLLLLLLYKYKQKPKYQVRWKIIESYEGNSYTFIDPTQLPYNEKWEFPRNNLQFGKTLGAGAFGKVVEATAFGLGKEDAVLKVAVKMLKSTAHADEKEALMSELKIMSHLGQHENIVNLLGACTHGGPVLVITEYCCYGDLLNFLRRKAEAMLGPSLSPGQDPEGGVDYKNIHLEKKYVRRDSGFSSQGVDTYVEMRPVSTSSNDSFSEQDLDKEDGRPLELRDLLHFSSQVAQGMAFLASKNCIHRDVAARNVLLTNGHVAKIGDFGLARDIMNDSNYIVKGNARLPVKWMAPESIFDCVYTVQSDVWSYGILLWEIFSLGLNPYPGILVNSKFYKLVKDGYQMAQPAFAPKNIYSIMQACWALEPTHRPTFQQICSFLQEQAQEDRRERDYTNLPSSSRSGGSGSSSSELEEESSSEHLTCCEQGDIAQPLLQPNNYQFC

What is called inhibition is the relative decrease from the control value, in per cent. `Nc1nccc(-c2c(-c3ccc(F)cc3)ncn2C2CCNCC2)n1`: the inhibition in assay [1] was -3.35% and 1.18%; in [2], -2.75% and -0.7%; in assay [3] it was 0.36% and 1.29%; in assay [4], -3.4% and 0.5%; in assay [5], -4.07% and 0.05%; in assay [6], -2.7% and -2.19%. In addition, the inhibition in [7] was -2.93% and 2.63%; in assay [8], -2.09% and 0.15%; in [9] it was -4.78% and 0.13%; in [10], 0.73% and -1.84%; in [11], 3.57% and -1.29%; in assay [12], -0.73% and -0.83%. Moreover, the inhibition in [13] is 0.68% and 2.5%; in assay [14], -4.46% and 0.75%; in assay [15], 4.31% and -2.1%; in assay [16], 0.55% and 1.51%; in assay [17] it was -0.68% and 1.04%; in [18], -0.4% and 1.93%. Moreover, the inhibition in [19] was 0.46% and 3.61%; in assay [20], -0.69% and 0.67%.
